# Test results taken from PubChem BioAssay (NCI).
# About 79,000 compounds went through this panel and 15% of them were active in at least one assay; those are over-represented in the sample as a whole. Unmarked numbers belong to inactive results. The source made the active and inactive calls. Cut-off read from the data, not from the text of the source: active = growth inhibition above about 70%; inactive = the rest.
# Assays:
# [1] = NCI Yeast Anticancer Drug Screen. Data for the rad52 strain (AID 147);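 note: 0% = growth of vehicle-treated control cultures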; conditions: S. cerevisiae rad52 mutant growth inhibition, hits give high values
# Procedure, shortened: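 The repair-mutant yeast strain was incubated with compounds, then growth was read and inhibition derived relative to vehicle.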
# [2] = NCI Yeast Anticancer Drug Screen. Data for the mgt1 strain (AID 153); conditions: S. cerevisiae mgt1 mutant growth inhibition, hits give high values
# Procedure, shortened: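 Vehicle-normalized growth inhibition is determined in mgt1 yeast, a strain selected for a defined alteration in DNA repair or cell cycle control.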
# [3] = NCI Yeast Anticancer Drug Screen. Data for the rad50 strain (AID 155);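 note: 0% = growth of vehicle-only cultures of the same strain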; conditions: S. cerevisiae rad50 strain growth inhibition, hits give high values
# Procedure, shortened: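 Growth of the mutant yeast was measured after compound exposure and referenced to vehicle-treated cultures.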
# [4] = NCI Yeast Anticancer Drug Screen. Data for the mec2-1 strain (AID 157); conditions: S. cerevisiae mec2-1 strain, hits give high values
# Procedure, shortened: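 Mutant yeast (mec2-1) grown with compound; growth inhibition relative to vehicle control reported.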
# [5] = NCI Yeast Anticancer Drug Screen. Data for the rad14 strain (AID 159);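 note: 0% = growth of vehicle-treated control cultures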; conditions: S. cerevisiae rad14 strain growth inhibition, hits give high values
# Procedure, shortened: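 Here, inhibition of yeast growth was measured after compound exposure, using a strain with a genetic defect in DNA damage repair and vehicle-treated cultures as the reference.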
# [6] = NCI Yeast Anticancer Drug Screen. Data for the sgs1 mgt1 strain (AID 161);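 note: 0% = growth of cultures given vehicle only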; conditions: S. cerevisiae sgs1 mgt1 strain, hits give high values
# Procedure, shortened: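 Growth of a repair-deficient yeast mutant was monitored after compound treatment and expressed as inhibition relative to vehicle-treated cultures.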
# [7] = NCI Yeast Anticancer Drug Screen. Data for the CLN2oe strain (AID 163);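 note: 0% = growth of vehicle-only control cultures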; conditions: S. cerevisiae CLN2oe strain, hits give high values
# Procedure, shortened: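 Compounds are applied to yeast harbouring a defined cell-cycle control change; reduced growth compared with vehicle-treated controls gives the value.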
# [8] = NCI Yeast Anticancer Drug Screen. Data for the cln2 rad14 strain (AID 165);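 note: 0% = growth equal to vehicle treated cultures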; conditions: S. cerevisiae cln2 rad14 strain, hits give high values
# Procedure, shortened: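 Readout is yeast growth inhibition versus vehicle-treated controls, using a strain with cln2 and rad14 alterations exposed to compound.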
# [9] = NCI Yeast Anticancer Drug Screen. Data for the bub3 strain (AID 167); conditions: S. cerevisiae bub3 mutant strain, hits give high values
# Procedure, shortened: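 Whole-cell yeast assay. The mutant strain was incubated with compounds, and growth inhibition was determined by comparison with vehicle-treated cells.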
# [10] = NCI Yeast Anticancer Drug Screen. Data for the wt2 strain (AID 169);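 note: 0% = growth of vehicle-treated yeast cultures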; conditions: S. cerevisiae wt2 strain growth inhibition, hits give high values
# Procedure, shortened: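 Against vehicle-treated controls, the growth of yeast exposed to each compound was compared, and the inhibition was recorded.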
# [11] = NCI Yeast Anticancer Drug Screen. Data for the mlh1 strain (AID 171);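 note: 0% = growth of vehicle-treated control cultures of the same strain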; conditions: S. cerevisiae mlh1 strain growth inhibition, hits give high values
# Procedure, shortened: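 Measured: yeast growth. Reference: vehicle-treated controls. Organism: strain with a defined alteration affecting DNA damage repair or cell cycle control, treated with compound.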
# [12] = NCI Yeast Anticancer Drug Screen. Data for the sgs1 strain (AID 173);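 note: 0% = growth of vehicle-only control cultures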; conditions: S. cerevisiae sgs1 mutant, hits give high values
# Procedure, shortened: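 Each compound was added to cultures of the altered yeast strain. Growth was recorded, and inhibition was derived by comparison with vehicle controls.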
# [13] = NCI Yeast Anticancer Drug Screen. Data for the rad18 strain (AID 177); conditions: S. cerevisiae rad18 mutant growth inhibition, hits give high values
# Procedure, shortened: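 Vehicle-treated cultures served as the baseline for scoring compound-induced growth inhibition in DNA-repair-mutant yeast.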
# [14] = at 5.0 µM (retest, dose inferred, filed as 0.5)
# [15] = at 50.0 µM (retest, dose inferred, filed as 5.0)
compound,measurement,setting,value
CSc1s[s+]c(SC)c1-c1ccccc1,growth inhibition,[1]; at 1.2 µM,13%
same,growth inhibition,[1]; at 3.7 µM,4%
same,growth inhibition,[1]; at 11.0 µM,9%
same,growth inhibition,[1]; at 33.0 µM,54%
same,growth inhibition,[1]; at 100.0 µM,72% (active)
same,growth inhibition,[2]; at 1.2 µM,13%
same,growth inhibition,[2]; at 3.7 µM,28%
same,growth inhibition,[2]; at 11.0 µM,25%
same,growth inhibition,[2]; at 33.0 µM,59%
same,growth inhibition,[2]; at 100.0 µM,76% (active)
same,growth inhibition,[3]; at 1.2 µM,-3%
same,growth inhibition,[3]; at 3.7 µM,2%
same,growth inhibition,[3]; [14],28%
same,growth inhibition,[3]; at 11.0 µM,11%
same,growth inhibition,[3]; at 33.0 µM,58%
same,growth inhibition,[3]; [15],46%
same,growth inhibition,[3]; at 50.0 µM,72.3% (active)
same,growth inhibition,[3]; at 100.0 µM,68%
same,growth inhibition,[4]; at 1.2 µM,7%
same,growth inhibition,[4]; at 3.7 µM,-5%
same,growth inhibition,[4]; [14],48%
same,growth inhibition,[4]; at 11.0 µM,1%
same,growth inhibition,[4]; at 33.0 µM,51%
same,growth inhibition,[4]; [15],52%
same,growth inhibition,[4]; at 50.0 µM,60.6%
same,growth inhibition,[4]; at 100.0 µM,59%
same,growth inhibition,[5]; at 1.2 µM,-31%
same,growth inhibition,[5]; at 3.7 µM,-23%
same,growth inhibition,[5]; at 11.0 µM,-21%
same,growth inhibition,[5]; at 33.0 µM,21%
same,growth inhibition,[5]; at 100.0 µM,59%
same,growth inhibition,[6]; [14],-6%
same,growth inhibition,[6]; [15],73% (active)
same,growth inhibition,[7]; at 1.2 µM,9%
same,growth inhibition,[7]; at 3.7 µM,12%
same,growth inhibition,[7]; at 11.0 µM,4%
same,growth inhibition,[7]; at 33.0 µM,34%
same,growth inhibition,[7]; at 100.0 µM,42%
same,growth inhibition,[8]; [14],26%
same,growth inhibition,[8]; [15],59%
same,growth inhibition,[9]; at 1.2 µM,9%
same,growth inhibition,[9]; at 3.7 µM,12%
same,growth inhibition,[9]; [14],36%
same,growth inhibition,[9]; at 11.0 µM,24%
same,growth inhibition,[9]; at 33.0 µM,66%
same,growth inhibition,[9]; [15],72% (active)
same,growth inhibition,[9]; at 100.0 µM,75% (active)
same,growth inhibition,[10]; at 1.2 µM,-26%
same,growth inhibition,[10]; at 3.7 µM,-19%
same,growth inhibition,[10]; at 11.0 µM,-34%
same,growth inhibition,[10]; at 33.0 µM,39%
same,growth inhibition,[10]; at 100.0 µM,68%
same,growth inhibition,[11]; at 1.2 µM,-35%
same,growth inhibition,[11]; at 3.7 µM,-23%
same,growth inhibition,[11]; at 11.0 µM,-14%
same,growth inhibition,[11]; at 33.0 µM,52%
same,growth inhibition,[11]; at 100.0 µM,13%
same,growth inhibition,[12]; at 1.2 µM,-20%
same,growth inhibition,[12]; at 3.7 µM,-29%
same,growth inhibition,[12]; at 11.0 µM,-15%
same,growth inhibition,[12]; at 33.0 µM,47%
same,growth inhibition,[12]; at 100.0 µM,70% (active)
same,growth inhibition,[13]; at 1.2 µM,3%
same,growth inhibition,[13]; at 3.7 µM,14%
same,growth inhibition,[13]; at 11.0 µM,22%
same,growth inhibition,[13]; at 33.0 µM,63%
same,growth inhibition,[13]; at 100.0 µM,73% (active)
